Screening data as filed in PubChem.
Cycloheximide cs: Cycloheximide Counterscreen for Small Molecule Inhibitors of Shiga Toxin; AID 2314, 2010; max response, %; cell reporter, cycloheximide protein synthesis inhibition counterscreen; actives 12% (n = 300,000); in the data active = max response mostly above about 13%, no sharp cut-off; inactive = mostly below about 14%; also: read at 38.3 µM for the half of the compounds with a filed dose; 0% is about no effect
Sm TGR block: qHTS Assay for the Inhibitors of Schistosoma Mansoni Peroxiredoxins | purified TGR, DTNB reduction, TNB absorbance 405 nm | Potency, µM (titrated, usually from 114 µM), for inactives: at the top dose activity change, negative = inhibition, hits mostly inhibitors | actives 3% (n = 360,000) | AID 485364, 2010; active = well fitted inhibition curve with a large enough effect; inconclusive = small, poorly fitted or top-dose-only effect; inactive = no such curve, though single readings can be large or run the other way; also: potency is read from the fitted curve at half-maximal effect; % is scaled to controls: 0 for no effect and ±100 for the full control effect; nearly all actives have a fitted effect of over 60% in size
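TGR 20 nM + NADPH 100 uM (dispensed conc.), cpd preinc 15 min RT; start with NADPH (500 uM addition) then DTNB (15 mM addition). Kinetic TNB absorbance, 405 nm filter. Four-parameter Hill fit across titration.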
FMDV inh: High Throughput Screening for Foot and Mouth Disease Virus Antivirals. Potency, µM (top dose mostly 57.9 µM), inactives show at the highest dose activity change, negative = inhibition, hits mostly inhibitors. actives 1.2% (n = 410,000). AID 1159524, 2015. FMDV antiviral cell-based qHTS; calls by dose curve; tested in HEK293T cells; also: read-out not given here; potency is read from the fitted curve at half-maximal effect; % is scaled to controls: 0 for no effect and ±100 for the full control effect; nearly all actives have a fitted effect of over 45% in size
Shiga toxin inh: A qHTS for Small Molecule Inhibitors of Shiga Toxin; Vero cells, Shiga toxin protein synthesis inhibition reporter; inhibition, % at 38.7 µM; actives 9.2% (n = 290,000); AID 2315, 2010; in the data active = inhibition mostly above about 28%, no sharp cut-off; inactive = mostly below about 43%; also: 0% is about no effect
* hit, by the source's call; u = inconclusive; x = not tested or not shown; + = active, no number; [ ] = dose if it differs, or a comment. Hits are enriched below; roughly 12% of the tested compounds scored in any of these assays.

SMILES	Cycloheximide cs	Sm TGR block	FMDV inh	Shiga toxin inh
Cc1nc(SCC(=O)N2CC(=O)Nc3ccccc32)nc(C)c1C	-2.2	-0.7%	-7.1%	-2.4
CC(=O)Nc1ccc2nc(C)n(Cc3ccc(Cl)cc3)c(=O)c2c1	28.4*	-7.9%	27.0%	53.4*
Cc1ccc2c(c1)-c1nc(-c3ccc4c(c3)NC(=O)CO4)cc(-c3ccc(F)cc3)c1CO2	x	2.8%	-10.8%	x
CCC(COC)NC(=O)CCc1nnc(Cc2c[nH]c3ccccc23)o1 (centres undefined)	-2.0	u	0.2%	1.7
O=C(O)c1ccccc1C(=O)NNc1ccc(F)cc1	1.0	50.1µM*	-21.5%	8.8
Clc1ccc2[nH]c(-c3ccccc3)cc2c1	45.9*	11.4%	-22.1%	69.9*
O=C(Cc1ccccc1)Nc1ccccc1Oc1ccccc1	7.4	7.0%	32.5%	14.9
CN(Cc1ccccc1)C(=O)CCC1CCN(C(=O)CCC(F)(F)F)CC1	32.1*	0.6%	0.0%	x
CCOC(=O)c1ccc(-n2c(CN(CC)CC)nc3ccc([N+](=O)[O-])cc3c2=O)cc1	9.3	11.2µM*	3.1%	18.2
CN(C)Cc1cc(O)c(CN(C)C)cc1O	-1.9	2.51µM*	-12.1%	-4.8
CCN(CC)CCCN1C(=O)C(=O)/C(=C(/O)c2ccc(C)cc2)C1c1ccccn1 (centres undefined)	-2.8	-5.1%	-2.7%	8.1
CC(=O)N(/N=C1\Sc2ccccc2C1=O)c1ccccc1	39.8*	5.2%	22.2%	36.5*
Cn1c(=O)c(-c2cccs2)nc2cnc(Oc3ccccc3)nc21	x	x	31.4%	x
COc1ccc(N=C(C)C2=C(O)CSC2=O)cc1	39.8*	u	x	45.4
COc1ccc(C(=O)Nc2nc(C)c(C(C)=O)s2)cc1S(=O)(=O)N1CCOCC1	x	-13.5%	-10.4%	x
Cc1cn(S(=O)(=O)c2ccc(F)c(Cl)c2)cn1	x	-4.0%	-12.1%	x
CN(Cc1ccccc1)c1nc(-c2ccc(F)cc2)cc(C(F)(F)F)n1	-3.2	9.3%	-22.7%	-1.8
S=C(Nc1ccc2c(c1)OCCO2)Nc1ccccc1Cl	32.7*	u	27.6%	48.0*
CCOc1cc(CNCCc2ccc(S(N)(=O)=O)cc2)cc(Cl)c1OCc1ccccc1	8.7	6.8%	20µM*	-10.1
CC(NC(=O)c1ccccc1)c1nc2ccccc2n1Cc1ccccc1F (centres undefined)	7.3	33.7%	x	-4.6
O=C(COC(=O)Cn1cnc2ccccc21)Nc1ccc2c(c1)C(=O)c1ccccc1C2=O	67.0*	4.2%	5.4%	18.1*
CCc1ccccc1NC(=O)c1cnn2c(C(F)(F)F)cc(-c3ccc(OC)c(OC)c3)nc12	x	-0.3%	-12.0%	x
CC(C)OC(=O)N(C)c1ccc(C(O)(C(F)(F)F)C(F)(F)F)cc1	20.0*	-3.0%	x	36.9
CCC(=O)NCCc1nc2cc(NC(=O)c3cccc([N+](=O)[O-])c3)ccc2n1C	16.6	-8.3%	60.2%	36.6
CCn1c(SCC(=O)Nc2ccc(Cl)cc2)nc2nc3c(cc2c1=O)CCCC3	1.0	-2.4%	-22.6%	-5.2
SMILES	Cycloheximide cs	Sm TGR block	FMDV inh	Shiga toxin inh
Cc1ccc(CCNC(=O)c2cn(C)c3ccc(S(=O)(=O)N(C)C4CCCCC4)cc3c2=O)cc1	x	2.7%	10.7%	x
O=C(Nc1nc(-c2cc(F)ccc2F)cs1)c1ccccn1	15.3*	1.2%	44.7%	42.2*
COc1ccc(/C=C/C(=O)Nc2nc(C)c(C(=O)N(C)C)s2)cc1OC	1.4	4.8%	-3.9%	-12.1
O=C(Nc1ccc(OCC(=O)N2CCOCC2)cc1)c1ccccc1F	21.2*	10.9%	-11.8%	52.8
COc1ccc(NC(=O)Cn2c(=O)n(Cc3ccco3)c(=O)c3sc4ccccc4c32)cc1Cl	x	-10.8%	-6.6%	x
CCOC(=O)CN1C(=O)C(Sc2n[nH]c(-c3ccc(C)cc3)n2)CCc2ccccc21 (centres undefined)	2.7	0.6%	28.2µM*	-4.6
CC(=O)Nc1ccc(NC(=O)Nc2cccc(Cl)c2)cc1	27.3*	-15.4%	15.8%	49.6*
COC(=O)C(C(=O)OC)C(CC(=O)c1ccc(C)cc1)c1cc(OC)c(OC)c(OC)c1 (centres undefined)	-2.9	3.9%	0.0%	1.6
O=C1/C(=C\c2ccncc2)CCc2ccccc21	x	-26.7%	-26.8%	x
FC(F)(F)c1cc(-c2cccs2)nc2cc(-c3ccccc3)nn12	9.6	2.1%	-0.6%	-2.6
COc1ccccc1OCCCOc1ccc(C)cc1Br	45.5*	-0.5%	34.6%	73.8*
O=C(CCCNS(=O)(=O)c1cccs1)N1CCc2ccccc2C1	19.0	-12.8%	0.0%	27.3
O=C(N/N=C/c1ccccn1)c1cc(-c2ccccc2Cl)n[nH]1	35.3*	3.1%	22.9%	95.2*
O=C1CC[C@@H](C(=O)NCC2Cc3cc(Cl)cc(-c4ccc5[nH]ccc5c4)c3O2)N1 (some centres undefined)	x	x	-15.1%	x
O=[N+]([O-])c1cc(-c2ccc(/C=N\n3cnnc3)o2)cc([N+](=O)[O-])c1	-2.6	39.8µM*	-19.1%	25.1
O=C(NCc1cccn1Cc1ccccc1)Nc1ccc(Br)cc1F	x	-7.3%	-11.0%	x
CC(=O)c1ccc(NC(=O)CCOc2ccccc2)cc1	x	-29.2%	49.9%	x
C=CCCCCCCCC(=O)OC	10.9	50.1µM*	-13.5%	-3.6
O=C1C(=O)N(CCN2CCOCC2)C(c2cccnc2)/C1=C(/O)c1ccccc1 (centres undefined)	-1.2	-10.4%[57.1 µM]	x	-6.4
CC(=O)Nc1cc2c(cc1C(=O)c1ccc(C)cc1)OCCO2	-0.6	7.3%	-14.0%	-14.2
COc1ccc(OC)c(CNC(=O)c2ccc3c(c2)c(C)c(C)n3Cc2ccc(Cl)cc2)c1	x	3.6%	-7.8%	x
CCCOC(=O)c1ccc(NC(=O)CCOc2ccccc2)cc1	12.6*	6.1%	5.5%	21.5
CC(=O)Nc1cccc(NC(=O)CSc2ccc(-c3ccco3)nn2)c1	16.9	14.1µM*	-9.3%	-5.3
Cc1ccc2c3c([nH]c2c1C)-c1nonc1CC3	20.1*	-22.1%	8.2%	43.9*
O=C(NC(=S)NC1CCCc2ccccc21)c1ccco1 (centres undefined)	-5.1	u	-3.8%	12.9
SMILES	Cycloheximide cs	Sm TGR block	FMDV inh	Shiga toxin inh
O=C(Nc1ccc2ccccc2n1)c1ccccc1Cl	39.2*	0.0%	1.7%	55.8*
Cc1noc(NS(=O)(=O)c2ccc(NC(=O)CCn3c(=O)oc4ccccc43)cc2)c1C	-8.6	15.8µM*	-7.3%	-16.7
Cc1cc2cc(CNC(=O)c3cccs3)ccc2n1C	37.5*	3.0%	107.0%	55.6*
Cn1ncc(C(=O)N2CCN(c3ccc(F)cc3)CC2)c1C1CCN(C(=O)OC(C)(C)C)CC1	x	-0.9%	2.7%	x
O=C(CN1C(=O)COc2ccc(Cl)cc21)Nc1cccc(C(=O)O)c1	x	1.1%	-3.8%	x
COCCNC(=O)CSc1nc2ccc(N3CCOCC3)cc2c(=O)n1CCc1ccccc1	14.4*	-24.7%	-1.9%	+
